KCNH2 WT inh – qHTS for Inhibitors of KCHN2 3.1: Wildtype qHTS. AID 720551, 2013. U2OS, BacMam KCNH2, thallium flux FluxOr; hits give low values. hit rate 0.37% among 340,000. Voltage-gated inwardly rectifying potassium channel KCNH2 (Homo sapiens), Q12809. activity change, % at 1.84 µM;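 active means maximum activity change below -70%; inconclusive means maximum activity change between -70% and -50%; inactive means maximum activity change above -50%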; further: on the % scale 0 is the no-effect control and ±100 the full control effect
Target sequence (Q12809 whole entry, looked up): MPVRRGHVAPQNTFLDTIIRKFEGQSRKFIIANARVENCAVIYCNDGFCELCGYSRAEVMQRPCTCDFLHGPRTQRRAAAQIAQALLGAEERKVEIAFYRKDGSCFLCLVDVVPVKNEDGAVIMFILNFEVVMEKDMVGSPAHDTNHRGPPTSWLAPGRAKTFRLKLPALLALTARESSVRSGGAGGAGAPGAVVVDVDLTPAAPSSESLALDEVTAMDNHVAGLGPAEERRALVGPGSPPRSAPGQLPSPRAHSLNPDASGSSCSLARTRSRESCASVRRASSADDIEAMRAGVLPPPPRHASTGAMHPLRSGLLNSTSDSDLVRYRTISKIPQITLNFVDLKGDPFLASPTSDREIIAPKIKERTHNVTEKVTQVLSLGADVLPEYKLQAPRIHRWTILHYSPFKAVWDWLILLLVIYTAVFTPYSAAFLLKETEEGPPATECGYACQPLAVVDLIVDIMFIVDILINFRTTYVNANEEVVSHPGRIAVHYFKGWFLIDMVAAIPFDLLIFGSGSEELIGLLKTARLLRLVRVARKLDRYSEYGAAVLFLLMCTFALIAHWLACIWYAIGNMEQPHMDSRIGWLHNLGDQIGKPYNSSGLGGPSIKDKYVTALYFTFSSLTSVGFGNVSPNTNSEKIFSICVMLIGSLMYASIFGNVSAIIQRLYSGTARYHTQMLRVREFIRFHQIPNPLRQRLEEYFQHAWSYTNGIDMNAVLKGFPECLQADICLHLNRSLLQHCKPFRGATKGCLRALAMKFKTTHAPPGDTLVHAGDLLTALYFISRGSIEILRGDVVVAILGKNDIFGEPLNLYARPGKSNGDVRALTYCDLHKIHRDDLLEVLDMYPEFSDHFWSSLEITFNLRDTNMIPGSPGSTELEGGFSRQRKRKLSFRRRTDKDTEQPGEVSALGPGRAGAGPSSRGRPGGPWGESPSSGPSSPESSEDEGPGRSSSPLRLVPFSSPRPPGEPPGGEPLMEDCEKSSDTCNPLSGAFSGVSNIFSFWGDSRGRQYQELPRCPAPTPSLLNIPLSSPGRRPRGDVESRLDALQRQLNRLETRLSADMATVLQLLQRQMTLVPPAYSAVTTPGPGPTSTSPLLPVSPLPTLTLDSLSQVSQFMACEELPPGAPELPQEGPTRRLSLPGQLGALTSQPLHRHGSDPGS
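U2OS cells were transduced with wild-type KCNH2 virus (2.03 x 10^8 / mL) for 4 h at room temperature, then cultured overnight at 37 C. Thallium flux was read with FluxOr dye. Rate constants were normalized to DMSO controls.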
KB-3-1 tox – qHTS assay for MDR1-selective chemotherapeutics: Primary screen using the parental adenocarcinoma cell KB-3-1. KB-3-1 viability, CellTiter-Glo ATP luminescence, 72 h. Potency, µM (titrated, usually from 46.1 µM), hits mostly cytotoxic. hit rate 1.4% among 400,000; further: potency means the concentration at half of the fitted maximal effect; on the % scale 0 is the no-effect control and ±100 the full control effect; nearly all actives have a fitted effect of over 60% in size
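Using CellTiter-Glo luminescence, growth of non-resistant KB-3-1 adenocarcinoma cells is assessed 72 h after pin-tool compound addition at 37 °C. Normalized responses across the concentration series yield fitted curves.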
MCF10A rereplic – A quantitative high throughput screen for small molecules that induce DNA re-replication in MCF 10a normal breast cells; hit rate 2.9% among 350,000; Potency, µM (highest dose often 46.1 µM), for the others: at the top dose activity, positive = re-replication, usual class: activators; MCF 10A DNA re-replication, Hoechst nuclear intensity, 48 h; further: potency means the concentration at half of the fitted maximal effect; % of control where 0% means no effect; nearly all actives have a fitted effect of over 50% in size
SW480 rerep – A quantitative high throughput screen for small molecules that induce DNA re-replication in SW480 colon adenocarcinoma cells; SW480 DNA re-replication, Hoechst DNA content imaging, 48 h; Potency, µM (titrated, usually from 46.1 µM), for the others: at the top dose re-replication activation, actives largely listed as activators; hit rate 1.8% among 340,000; AID 624297, 2012; further: potency means the concentration at half of the fitted maximal effect; % of control where 0% means no effect; nearly all actives have a fitted effect of over 55% in size
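Readout is total intensity of Hoechst-stained nuclei, excited at 405 nm and collected at 500-530 nm. Compound treatment lasted 48 hr at 37 C in 5% CO2 before staining.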
KCNH2 3.1 block – qHTS for Inhibitors of KCHN2 3.1: Mutant qHTS | hit rate 0.95% among 340,000 | Potassium voltage-gated channel subfamily H member 2, brain isoform KCNH2 3.1 (human) | activity change, % (tested at about 1.8 µM) | U2OS KCNH2 3.1, thallium flux FluxOr; hits give low values;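 active means maximum activity change below -70%; inconclusive means maximum activity change from -70% to -50%; inactive means maximum activity change above -50%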;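 further: thallium influx rate constant from kinetic fluorescence after stimulation buffer; on the % scale 0 is the no-effect control and ±100 the full control effect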
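FluxOr-based Tl+ influx in U2OS cells transduced with KCNH2 3.1 virus; rate constants normalized to DMSO controls.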
KB-V1 MDR tox – qHTS assay for MDR1-selective chemotherapeutics: Primary screen using the drug-selected MDR subline cells KB-V1; KB-V1 MDR cells viability, CellTiter-Glo, 72 h; Potency, µM (doses to about 46.1 µM), usual class: cytotoxic; hit rate 3.4% among 400,000; AID 1347076, 2019; further: potency means the concentration at half of the fitted maximal effect; on the % scale 0 is the no-effect control and ±100 the full control effect; nearly all actives have a fitted effect of over 60% in size
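Luminescent ATP read-out (CellTiter-Glo, 10 min) measures survival of drug-selected KB-V1 MDR cells after 72 h, 37 degrees C compound exposure. Medium: phenol-red-free DMEM, 10% FBS. Values from fitted concentration-response curves.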
An asterisk follows results filed as active; i = inactive; ? = inconclusive; · = no result given. Compounds with a hit are over-represented: about 7.6% of the library has one in this group of screens. Unless noted, the call rests on the fitted dose curve; in most records, active means well fitted curve in the direction sought with a large enough effect; inconclusive means small, poorly fitted or top-dose-only effect, or another doubt; inactive means no such curve, though single readings can be large; an effect the other way counts as inactive or inconclusive.

SMILES	KCNH2 WT inh	KB-3-1 tox	MCF10A rereplic	SW480 rerep	KCNH2 3.1 block	KB-V1 MDR tox
O=C(COc1ccccc1Cl)Nc1ccccc1C(=O)N1CCCCC1	-2	·	13%	29%	5	·
O=C(Nc1nccs1)c1cc2c(s1)-c1ccccc1OC2	1	?	9.2µM*	16µM*	-6	i
CCCCCC(O)(c1ccc(OC)cc1)C(CN1CCOCC1)c1ccccc1 (stereo not given)	2	?	16µM*	?	-14	13µM*
O=C(OC1CCCCC1)c1ccc(NC(=O)c2ccco2)cc1	-4	i	15µM*	11%	?	i
COCCNc1oc(/C=C/c2ccccc2)nc1C#N	-6	i	15%	1%	-14	i
COc1ccc(NC(=O)CSc2nc3ccccc3nc2N2CCCC2)cc1Cl	-9	i	23µM*	9%	-26	i
NC(=O)CC(NC(=O)Cc1ccc(Br)cc1)c1ccc(NCC2CC2)c([N+](=O)[O-])c1 (stereo not given)	-32	i	8%	-15%	-82*	i
Cc1ccccc1-c1nc(CN2CCC(C(=O)O)CC2)c(C)o1	3	i	16%	-4%	-14	?
N#CC1=C(Nc2ccccc2)SC=C(c2ccc(Cl)c(Cl)c2)N=C1N1CCOCC1	11	i	16µM*	0%	-35	i
CCOc1ccc(NC(=O)CSc2nnnn2C2CCCC2)cc1	-142*	i	-18%	-16%	-199*	i
CCC1(c2ccc(F)cc2)NC(=O)N(CC(=O)N2CCN(C(=O)c3ccco3)CC2)C1=O (stereo not given)	3	i	-3%	-3%	0	i
COc1ccc(NC(=O)CSc2nc(-c3ccc(OC)cc3)[nH]c2-c2ccc(OC)cc2)cc1	·	i	·	·	·	i
CC(=O)/C=C/c1ccc2ccccc2n1	2	i	15µM*	9.2µM*	1	i
Cc1cccc(N2CCN(C(=O)CCn3c(=S)[nH]c4cc5c(cc4c3=O)OCO5)CC2C)c1 (stereo not given)	4	i	?	1%	13	10µM*
CCOC(=O)[C@@H]1[C@H]2COc3cc(OC)ccc3[C@@H]2N2C(=O)N(c3ccc(F)cc3)C(=O)[C@@]12C	11	i	13%	-10%	-8	i
O=C(c1ccccc1)c1cc(F)c(N2CCOCC2)cc1Cl	-10	i	-1%	7%	31	?
CCc1ccccc1NC(=O)CCC(=O)N1CCSc2ccccc21	-7	i	8%	1%	0	i
Cc1cc(C)n(CCc2nc3c4ccccc4nc(N4CCN(c5ccccc5F)CC4)n3n2)n1	·	i	·	·	·	?
Cc1ccccc1C(=O)Nc1ccccc1C(=O)OCc1cc(=O)n2ccsc2n1	·	i	·	·	·	i
Cc1ccc2[nH]ccc(=O)c2c1	·	i	-1%	-12%	·	i
COCCNC(=O)/C(C#N)=C/c1cccc(/C=C(\C#N)C(=O)NCCOC)c1	5	?	21µM*	?	-1	i
CCc1cccc(NC(=O)Cn2c(=O)n(CC3CCC(C(=O)NCCc4ccccc4)CC3)c(=O)c3ccccc32)c1 (stereo not given)	·	15µM*	·	·	·	i
O=C(NCCNc1ccc([N+](=O)[O-])cc1)c1cccc(Br)c1	2	i	14%	2%	4	i
COC(=O)CNC(=O)C(C)(C)Oc1ccc(Cl)cc1	-8	i	-12%	-7%	-2	i
CCOC(=O)n1c(=O)n(Cc2ccccc2)c2ccccc21	-9	i	4%	-3%	2	?
SMILES	KCNH2 WT inh	KB-3-1 tox	MCF10A rereplic	SW480 rerep	KCNH2 3.1 block	KB-V1 MDR tox
COc1cccc(C(C(=O)NCc2ccccc2)N2CCN(c3cccc(C)c3C)CC2)c1OC (stereo not given)	·	?	·	·	·	16µM*
O=C(c1ccc(Cl)cc1)N1CCN(c2ccc([N+](=O)[O-])c(NCc3cccnc3)c2)CC1	4	i	2%	10%	11	21µM*
CN(CC(=O)Nc1cccc(F)c1)C(=O)c1ccncc1	-5	i	0%	-4%	5	i
COc1ccc(NC(=O)c2ccc(F)cc2)cc1S(=O)(=O)Nc1cc(C)ccc1Br	-5	?	15µM*	?	-29	4.6µM*
Cn1cc(CCNC(=O)CC2C(=O)NCCN2Cc2cccc(Oc3ccccc3)c2)cn1 (stereo not given)	·	?	?	26µM*	-23	i
O=C(Nc1ncc(Cc2ccccc2)s1)c1cccs1	5	?	?	1%	-6	?
C=C1C(=O)O[C@H]2C[C@H]1[C@@H](OC(C)=O)C/C(C)=C/CC/C(C)=C\CC[C@]2(C)O	-12	i	?	23µM*	13	i
O=[N+]([O-])c1ccc(S(=O)(=O)N(CCCN2CCOCC2)Cc2cccs2)cc1	·	i	5%	-71%	-5	?
COC(=O)Cc1cc(=O)oc2cc(O)ccc12	2	i	16µM*	18µM*	5	i
O=C(Nc1ccccc1)Nc1ccc(F)cc1F	·	i	22%	8.2µM*	4	i
COc1ccc(S(=O)(=O)NCC2CCC(C(=O)NCCC(C)C)CC2)cc1 (stereo not given)	7	?	7%	6%	5	?
CCN(CC)c1ccc(/C=N/NC(=O)c2cccc(S(=O)(=O)Nc3ccccc3OC)c2)cc1	-4	i	16µM*	2%	-2	i
O=C(C[n+]1ccccc1Cl)c1ccc(Br)cc1	·	i	·	·	·	i
COc1cccc(NC(=O)C(c2ccccc2)N2CCCC2)c1 (stereo not given)	6	i	0%	-2%	14	?
COc1ccc(Nc2nc(N)nc(CN3CCN(c4ccc(F)cc4)CC3)n2)cc1	47	i	6%	-5%	-77*	?
CCC(=O)NC(c1ccccc1OC)c1ccc2cccnc2c1O (stereo not given)	-19	10µM*	7%	2%	-10	?
Cc1ccc(S(=O)(=O)N2c3cc(C)ccc3OCC2C(C)(C)C)cc1 (stereo not given)	-7	?	16µM*	?	1	?
CCOc1ccc(S(=O)(=O)N2CCN(c3c(C)cccc3C)CC2)c2ccccc12	·	i	·	·	·	?

Compound activity as filed in PubChem BioAssay.
